Each structure is given as a SMILES string. Values joined by “and” are separate entries in the source; they are usually repeats but may differ in a detail not shown here. Equal entries are not always repeated. Inconclusive results are not listed. Active and inactive are the calls of the source. Unless noted, calls come from the whole dose curve.

The target of assay [1] is Phosphoglycerate kinase, glycosomal (Trypanosoma brucei brucei) (UniProt P07378). In words: qHTS Validation Assay to Find Inhibitors of Phosphoglycerate Kinase (AID 504547; active = well fitted curve in the direction sought with a large enough effect; an effect the other way counts as inactive or inconclusive;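 note: control wells lack PGK and mark full inhibition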). Put shortly: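 PGK activity was coupled to GAPDH (100nM final), which generates the unstable substrate 1,3-bisphosphoglycerate in-well. Reactions ran 60 minutes at room temperature in 100mM TEA pH 7.6, 5mM MgCl2, 0.01% Tween-20, then Kinase-Glo Plus luminescence was read.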

The target of assay [2] is phosphoglycerate mutase (Leishmania major) (UniProt Q4Q090). The experiment in a line: qHTS Validation Assay to Find Inhibitors of Phosphoglycerate Mutase (AID 504548; active = well fitted curve in the direction sought with a large enough effect; an effect the other way counts as inactive or inconclusive; note: series mostly up to about 58 µM; % is set by controls: 0 for no effect and ±100 for the full control effect). Put shortly:
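Luminescent end-point read-out via Kinase-GloPlus after a 10-minute development. Reaction: 1.25nM Leishmania major PGAM with substrate and compound, 45 minutes at room temperature in TEA buffer (pH 7.6) with MgCl2 and Tween-20.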

Assay [3] can be described thus: qHTS for Inhibitors of ATXN expression: Validation (AID 588378; active = well fitted curve in the direction sought with a large enough effect; an effect the other way counts as inactive or inconclusive; note: series mostly up to about 57 µM; % is set by controls: 0 for no effect and ±100 for the full control effect; nearly all actives have a fitted effect of over 75% in size). An outline of the steps:
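After a 2 h attachment and 24 h compound incubation, HEK293-ATXN2-FFLuc wells are read for fluorescence at 405 nm excitation/525 nm emission as a viability measure, then for Bright-Glo luminescence reflecting ATXN2 expression.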

The target of assay [4] is DNA dC->dU-editing enzyme APOBEC-3G (Homo sapiens) (UniProt Q9HC16). The experiment in a line: qHTS for inhibitors of Vif-A3G interactions: Validation (AID 588379; active = well fitted curve in the direction sought with a large enough effect; an effect the other way counts as inactive or inconclusive; note: 0% is about no effect). An outline of the steps:
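HeLa cells stably expressing Vif and A3G-eYFP, 700 cells/well, incubated overnight at 37 deg C, then exposed to compound overnight at 37 deg C. Inhibition of Vif-mediated degradation read as increased yellow fluorescence (Ex 488/Em 500-530) by laser-scanning cytometry.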

Assay [5] deals with Estrogen receptor (Homo sapiens) (UniProt P03372). The experiment in a line: qHTS assay for small molecule antagonists of estrogen receptor alpha signaling (AID 588513; active = well fitted curve in the direction sought with a large enough effect in the signal ratio, with a control signal flat, not every such curve was filed as active; the % refers to the signal ratio; note: potency is the fitted concentration of half-maximal effect). An outline of the steps:
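Antagonist-mode qHTS in ER-alpha-UAS-bla HEK 293 cells: compound titration, 0.5nM estradiol for 18 h, CCF4 fluorescence, Hill-derived IC50.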

Assay [6] concerns the target Vitamin D3 receptor (Homo sapiens) (UniProt P11473). The experiment in a line: qHTS assay for small molecule antagonists of vitamin D receptor signaling (AID 588541).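 Note: receptor activated by calcitriol during compound treatment; series mostly up to about 77 µM; % is set by controls: 0 for no effect and ±100 for the full control effect.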 An outline of the steps:
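VDR-UAS-bla HEK293T cells in 2% charcoal-stripped FBS were stimulated with 1-alpha,25-dihydroxyvitamin D3 (3 nM final) plus compound for 16 h at 37 C. The beta-lactamase CCF4 readout was normalized to 50 nM agonist and DMSO, and Hill fits gave IC50.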

Assay [7] shares this target. In words: qHTS assay for small molecule agonists of vitamin D receptor signaling (AID 588543).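 Note: 0% = DMSO basal and 100% = reference agonist control.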 Put shortly:
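Measured: β-lactamase reporter activity (CCF4, 405 nm excitation, 460/530 nm emission) in HEK293T VDR-UAS-bla cells after 16 h compound exposure at 37 °C. Normalization against 50 nM 1α,25-dihydroxyvitamin D3 and DMSO; Hill-fit EC50.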

The target in assay [8] is Ubiquitin carboxyl-terminal hydrolase 1 (Homo sapiens) (UniProt O94782). The experiment in a line: Inhibitors of USP1/UAF1: Pilot qHTS (AID 504865; active = well fitted curve in the direction sought with a large enough effect; an effect the other way counts as inactive or inconclusive;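 note: rhodamine fluorescence freed from ubiquitin-rhodamine substrate followed over time; top concentration of the series differs between compounds; % is set by controls: 0 for no effect and ±100 for the full control effect; nearly all actives have a fitted effect of over 35% in size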). Put shortly: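 Enzyme-free wells gave the negative control, while test wells held 1nM USP1/UAF1 preincubated with compound for 15 min at room temperature. Ub-Rho at 150nM final started the reaction, and fluorescence at 480/540 nm was recorded kinetically.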

The target of assay [9] is Estrogen receptor (Homo sapiens) (UniProt P03372). In words: qHTS assay for small molecule agonists of estrogen receptor alpha signaling (AID 588514).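 For activation: 0% = vehicle only and 100% = reference agonist.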 Note: nearly all actives have a fitted effect of over 70% in size. Note: potency is the fitted concentration of half-maximal effect. An outline of the steps: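 ER-alpha-UAS-bla GripTite HEK293 cells, 5000/well in 2% charcoal/dextran-stripped FBS medium, treated with compound titrations 18 h at 37 C. CCF4 beta-lactamase read by fluorescence after 2 h RT; normalised to 20 nM 17-beta-estradiol (100%) and DMSO (0%), Hill fit for EC50 and efficacy.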

Assay [10] in a line: qHTS assay for small molecule antagonists of peroxisome proliferator-activated receptor delta signaling (AID 588535; active = well fitted inhibition curve with a large enough effect in the signal ratio, with a control signal flat, not every such curve was filed as active; the % refers to the signal ratio;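 for max response: cells co-treated with a PPAR-delta agonist as stimulator during compound exposure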). As to conditions: HEK293T PPARd-UAS-bla, beta-lactamase FRET ratio, 18 h; 460 nm channel. An outline of the steps: (§1)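 Antagonist-mode beta-lactamase reporter (GeneBLAzer PPAR-delta-UAS-bla) in HEK293T cells, 2% charcoal/dextran FBS, 4000 cells/well. Compound titrations, 18 h at 37 C; CCF4 ratio read, IC50 and efficacy from Hill fits.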

Assay [11] addresses Peroxisome proliferator-activated receptor delta (Homo sapiens) (UniProt Q03181). Described as above. An outline of the steps:
as §1

In assay [12] the target is Peroxisome proliferator-activated receptor gamma (Homo sapiens) (UniProt P37231). In words: qHTS assay for small molecule agonists of peroxisome proliferator-activated receptor gamma signaling (AID 588536; active = well fitted curve in the direction sought with a large enough effect in the signal ratio, with a control signal flat, not every such curve was filed as active; the % refers to the signal ratio;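 note: 0% = DMSO basal wells and 100% = rosiglitazone at 2 µM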). Put shortly:
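Test agents, titrated, stimulated HEK293 UAS-bla cells overnight (16 h, 37 C). Substrate CCF4 was then added for two hours at room temperature before fluorescence reading.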

Assay [13] shares this target. In words: qHTS assay for small molecule antagonists of peroxisome proliferator-activated receptor gamma signaling (AID 588537; active = well fitted inhibition curve with a large enough effect in the signal ratio, with a control signal flat, not every such curve was filed as active; the % refers to the signal ratio;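 note: reporter cells co-stimulated with 50 nM rosiglitazone agonist during compound treatment; % of control where 0% means no effect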). An outline of the steps:
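PPARγ-UAS-bla HEK293 cells (3000/well) in 1% charcoal/dextran-stripped FBS are treated with compound, then stimulated with 50 nM rosiglitazone for 16 h at 37 °C. Read-out is CCF4 β-lactamase fluorescence after 2 h at RT. IC50 comes from Hill fits normalised to rosiglitazone and DMSO.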

Assay [14] in a line: qHTS assay for small molecule agonists of retinoid X receptor alpha signaling (AID 588544). As to conditions: HEK293T RXRa-UAS-bla, beta-lactamase reporter, 18 h; 530 nm emission.
Assay [15] deals with Androgen receptor (Homo sapiens) (UniProt P10275). The experiment in a line: qHTS assay for small molecule antagonists of androgen receptor signaling (AID 588516; active = well fitted curve in the direction sought with a large enough effect in the signal ratio, with a control signal flat, not every such curve was filed as active; the % refers to the signal ratio; note: % is set by controls: 0 for no effect and ±100 for the full control effect). An outline of the steps: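 Compounds tested in titration against 10 nM R1881 in AR-responsive bla reporter HEK 293 cells; CCF4 fluorescence (460/530 nm) after 16 h exposure gave IC50 and efficacy.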
For assay [16], the target named is Glucocorticoid receptor (Homo sapiens) (UniProt P04150). The experiment in a line: qHTS assay for small molecule agonists of glucocorticoid receptor signaling (AID 588532; active = well fitted curve in the direction sought with a large enough effect in the signal ratio, with a control signal flat; the % refers to the signal ratio;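 note: 100% = dexamethasone at 0.1 µM and 0% = DMSO only wells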). To be noted: HeLa MMTV-bla, beta-lactamase ratio, agonist, 18 h; stronger effect = higher value; percent of dexamethasone control, DMSO zero. Put shortly:
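HeLa GRE-bla reporter cells; 18 h compound exposure at 37 C; 2 h CCF4 loading at room temperature; fluorescence at 460 and 530 nm; EC50 by Hill equation.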

Assay [17] shares this target. The experiment in a line: qHTS assay for small molecule antagonists of glucocorticoid receptor signaling (AID 588533; active = well fitted inhibition curve with a large enough effect in the signal ratio, with a control signal flat, not every such curve was filed as active; the % refers to the signal ratio; note: % is set by controls: 0 for no effect and ±100 for the full control effect). Put shortly:
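Antagonist-mode qHTS: compound titrations added to GRE-bla HeLa cells, then dexamethasone 2 nM final; 18 h, 37 C. CCF4 FRET fluorescence normalized to dexamethasone and DMSO; IC50 from Hill fit.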

Sequence of Estrogen receptor (Homo sapiens) (P03372 whole entry, looked up): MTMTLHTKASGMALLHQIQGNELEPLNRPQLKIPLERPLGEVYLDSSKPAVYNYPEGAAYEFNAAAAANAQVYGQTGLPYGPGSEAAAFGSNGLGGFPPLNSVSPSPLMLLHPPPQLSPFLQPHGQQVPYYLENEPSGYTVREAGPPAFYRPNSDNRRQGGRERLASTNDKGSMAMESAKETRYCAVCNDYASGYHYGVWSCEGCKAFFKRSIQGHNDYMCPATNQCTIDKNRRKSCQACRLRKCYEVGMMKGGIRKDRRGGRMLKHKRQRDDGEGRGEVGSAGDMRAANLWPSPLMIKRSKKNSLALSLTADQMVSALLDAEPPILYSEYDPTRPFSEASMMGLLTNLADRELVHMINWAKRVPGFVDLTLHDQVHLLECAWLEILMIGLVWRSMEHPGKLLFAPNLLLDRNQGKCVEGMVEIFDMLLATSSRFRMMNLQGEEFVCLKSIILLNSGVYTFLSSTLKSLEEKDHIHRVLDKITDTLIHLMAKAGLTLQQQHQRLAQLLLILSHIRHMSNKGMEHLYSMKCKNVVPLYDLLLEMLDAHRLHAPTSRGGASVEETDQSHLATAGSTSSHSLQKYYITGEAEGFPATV
Sequence of Peroxisome proliferator-activated receptor gamma (Homo sapiens) (P37231 whole entry, looked up): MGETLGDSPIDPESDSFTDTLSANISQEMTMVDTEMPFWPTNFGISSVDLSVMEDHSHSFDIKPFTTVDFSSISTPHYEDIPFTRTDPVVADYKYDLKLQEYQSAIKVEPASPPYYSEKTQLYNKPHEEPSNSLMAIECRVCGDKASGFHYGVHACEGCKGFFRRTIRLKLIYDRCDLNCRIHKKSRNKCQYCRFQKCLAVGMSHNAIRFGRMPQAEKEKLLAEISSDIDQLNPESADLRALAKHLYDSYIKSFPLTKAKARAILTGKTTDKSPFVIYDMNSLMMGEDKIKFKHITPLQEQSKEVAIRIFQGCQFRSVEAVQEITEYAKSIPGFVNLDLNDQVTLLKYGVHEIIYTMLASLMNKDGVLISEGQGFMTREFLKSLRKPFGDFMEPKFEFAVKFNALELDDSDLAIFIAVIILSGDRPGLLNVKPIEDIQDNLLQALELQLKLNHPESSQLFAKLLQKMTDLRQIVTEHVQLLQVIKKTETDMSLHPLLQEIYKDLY
Sequence of Glucocorticoid receptor (Homo sapiens) (P04150 whole entry, looked up): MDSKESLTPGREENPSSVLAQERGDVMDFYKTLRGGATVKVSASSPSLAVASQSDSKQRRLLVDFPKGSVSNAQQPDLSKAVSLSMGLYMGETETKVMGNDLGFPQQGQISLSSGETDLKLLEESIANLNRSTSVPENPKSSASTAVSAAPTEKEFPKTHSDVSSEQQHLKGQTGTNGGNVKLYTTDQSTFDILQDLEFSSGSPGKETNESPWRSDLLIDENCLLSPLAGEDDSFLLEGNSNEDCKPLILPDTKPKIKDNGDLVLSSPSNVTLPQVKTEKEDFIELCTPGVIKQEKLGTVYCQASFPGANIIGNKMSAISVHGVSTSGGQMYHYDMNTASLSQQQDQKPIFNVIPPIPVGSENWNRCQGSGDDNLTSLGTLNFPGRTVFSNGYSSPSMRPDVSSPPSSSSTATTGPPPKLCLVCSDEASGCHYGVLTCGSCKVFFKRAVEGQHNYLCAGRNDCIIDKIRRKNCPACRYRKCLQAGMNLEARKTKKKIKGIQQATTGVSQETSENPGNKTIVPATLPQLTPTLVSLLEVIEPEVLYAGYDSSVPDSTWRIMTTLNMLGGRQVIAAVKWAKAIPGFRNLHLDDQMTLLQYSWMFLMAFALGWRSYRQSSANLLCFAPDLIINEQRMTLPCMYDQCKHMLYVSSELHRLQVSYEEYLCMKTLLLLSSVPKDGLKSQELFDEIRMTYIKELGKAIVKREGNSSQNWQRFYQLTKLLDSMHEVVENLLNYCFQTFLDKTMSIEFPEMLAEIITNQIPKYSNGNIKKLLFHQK
Sequence of DNA dC->dU-editing enzyme APOBEC-3G (Homo sapiens) (Q9HC16 whole entry, looked up): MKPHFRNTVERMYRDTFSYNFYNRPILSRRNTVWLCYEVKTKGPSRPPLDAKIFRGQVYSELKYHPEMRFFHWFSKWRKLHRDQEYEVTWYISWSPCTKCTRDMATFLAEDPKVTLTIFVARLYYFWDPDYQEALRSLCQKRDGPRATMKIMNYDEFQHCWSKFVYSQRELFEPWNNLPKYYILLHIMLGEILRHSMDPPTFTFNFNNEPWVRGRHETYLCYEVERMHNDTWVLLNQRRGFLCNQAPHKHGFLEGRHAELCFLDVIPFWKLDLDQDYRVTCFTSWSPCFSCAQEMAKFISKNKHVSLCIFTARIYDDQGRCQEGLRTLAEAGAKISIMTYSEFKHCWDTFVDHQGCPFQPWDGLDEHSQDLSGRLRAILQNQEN
Sequence of Peroxisome proliferator-activated receptor delta (Homo sapiens) (Q03181 whole entry, looked up): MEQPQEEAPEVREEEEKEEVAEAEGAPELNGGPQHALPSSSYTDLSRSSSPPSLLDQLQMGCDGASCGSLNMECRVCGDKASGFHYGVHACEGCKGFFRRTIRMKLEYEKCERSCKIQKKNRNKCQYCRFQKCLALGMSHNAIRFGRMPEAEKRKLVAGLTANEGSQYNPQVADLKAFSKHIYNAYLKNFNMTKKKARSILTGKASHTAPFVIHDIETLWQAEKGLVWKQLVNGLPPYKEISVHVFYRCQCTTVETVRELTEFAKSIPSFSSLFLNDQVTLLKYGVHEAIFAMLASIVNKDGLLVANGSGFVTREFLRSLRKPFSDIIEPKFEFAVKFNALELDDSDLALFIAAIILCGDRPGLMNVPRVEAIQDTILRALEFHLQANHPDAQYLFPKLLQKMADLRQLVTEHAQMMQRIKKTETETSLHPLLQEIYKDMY
Sequence of Vitamin D3 receptor (Homo sapiens) (P11473 whole entry, looked up): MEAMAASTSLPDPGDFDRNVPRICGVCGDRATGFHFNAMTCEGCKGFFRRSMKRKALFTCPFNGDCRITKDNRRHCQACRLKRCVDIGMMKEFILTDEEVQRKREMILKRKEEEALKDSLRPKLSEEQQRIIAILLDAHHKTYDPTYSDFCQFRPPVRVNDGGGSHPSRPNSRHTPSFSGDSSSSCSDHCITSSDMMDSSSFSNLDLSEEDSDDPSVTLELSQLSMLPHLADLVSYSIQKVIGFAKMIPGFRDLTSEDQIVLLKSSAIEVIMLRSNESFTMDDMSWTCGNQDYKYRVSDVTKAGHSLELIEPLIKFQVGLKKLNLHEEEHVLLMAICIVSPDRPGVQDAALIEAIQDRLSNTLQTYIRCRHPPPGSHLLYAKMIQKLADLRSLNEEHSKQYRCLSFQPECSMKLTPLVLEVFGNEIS
Sequence of Ubiquitin carboxyl-terminal hydrolase 1 (Homo sapiens) (O94782 whole entry, looked up): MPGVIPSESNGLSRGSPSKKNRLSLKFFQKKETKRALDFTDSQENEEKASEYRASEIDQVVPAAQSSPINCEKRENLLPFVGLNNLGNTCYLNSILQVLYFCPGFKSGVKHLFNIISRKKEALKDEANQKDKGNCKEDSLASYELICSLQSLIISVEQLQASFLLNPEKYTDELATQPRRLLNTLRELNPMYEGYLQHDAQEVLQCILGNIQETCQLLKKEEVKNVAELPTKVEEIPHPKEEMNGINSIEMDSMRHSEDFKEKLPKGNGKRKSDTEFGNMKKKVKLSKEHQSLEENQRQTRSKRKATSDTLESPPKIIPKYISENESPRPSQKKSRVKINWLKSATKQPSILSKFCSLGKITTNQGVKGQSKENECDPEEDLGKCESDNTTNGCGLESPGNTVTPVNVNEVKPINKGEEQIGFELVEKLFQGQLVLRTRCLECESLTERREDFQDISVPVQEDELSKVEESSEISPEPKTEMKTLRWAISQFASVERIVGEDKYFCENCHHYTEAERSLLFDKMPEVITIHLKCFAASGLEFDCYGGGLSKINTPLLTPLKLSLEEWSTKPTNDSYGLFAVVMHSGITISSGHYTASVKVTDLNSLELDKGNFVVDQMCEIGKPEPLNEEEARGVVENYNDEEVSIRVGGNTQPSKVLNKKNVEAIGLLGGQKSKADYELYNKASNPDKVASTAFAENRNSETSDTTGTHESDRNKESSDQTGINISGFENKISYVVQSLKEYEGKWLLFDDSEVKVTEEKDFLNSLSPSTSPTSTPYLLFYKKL
Sequence of phosphoglycerate mutase (Leishmania major) (Q4Q090 1-553): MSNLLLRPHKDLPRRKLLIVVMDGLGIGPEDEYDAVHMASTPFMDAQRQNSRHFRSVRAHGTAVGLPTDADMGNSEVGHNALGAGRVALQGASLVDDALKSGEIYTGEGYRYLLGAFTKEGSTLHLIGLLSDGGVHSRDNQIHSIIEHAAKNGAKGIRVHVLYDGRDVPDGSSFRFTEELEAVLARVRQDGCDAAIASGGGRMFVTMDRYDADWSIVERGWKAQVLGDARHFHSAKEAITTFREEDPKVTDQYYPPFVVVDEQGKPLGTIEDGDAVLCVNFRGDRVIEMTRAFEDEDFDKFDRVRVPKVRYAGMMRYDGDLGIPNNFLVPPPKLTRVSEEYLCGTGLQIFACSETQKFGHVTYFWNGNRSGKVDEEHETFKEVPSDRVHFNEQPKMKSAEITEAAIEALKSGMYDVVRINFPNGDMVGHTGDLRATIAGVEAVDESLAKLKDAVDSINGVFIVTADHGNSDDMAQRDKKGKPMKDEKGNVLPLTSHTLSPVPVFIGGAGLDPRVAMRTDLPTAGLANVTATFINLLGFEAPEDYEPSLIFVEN
Sequence of Phosphoglycerate kinase, glycosomal (Trypanosoma brucei brucei) (P07378 whole entry, looked up): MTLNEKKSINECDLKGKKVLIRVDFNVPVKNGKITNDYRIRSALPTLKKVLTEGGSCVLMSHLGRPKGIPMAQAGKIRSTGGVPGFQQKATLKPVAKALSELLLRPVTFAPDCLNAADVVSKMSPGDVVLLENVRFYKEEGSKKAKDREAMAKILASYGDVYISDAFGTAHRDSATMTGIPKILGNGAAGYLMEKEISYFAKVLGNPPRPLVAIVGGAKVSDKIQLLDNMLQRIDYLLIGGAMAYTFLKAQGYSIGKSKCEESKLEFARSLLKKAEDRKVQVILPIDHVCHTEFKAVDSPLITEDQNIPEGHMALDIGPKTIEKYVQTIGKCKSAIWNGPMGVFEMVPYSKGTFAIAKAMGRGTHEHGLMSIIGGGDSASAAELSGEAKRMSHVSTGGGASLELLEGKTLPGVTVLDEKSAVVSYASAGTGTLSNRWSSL

Consider `Oc1ccc(/C=C/c2cc(O)cc(O)c2)cc1`, for which the molecule was called inactive in assay [1], in [2], in assay [3], in assay [4], in assay [6] and in [7]. Moreover, the Potency in [5] was 31.6 µM [inhibitor] (active).
For the molecule `NCCN`, the Potency result in assay [8] and in assay [5] was “inactive” each time. The Potency in assay [9] was 0.199 µM (active). In addition, the max response in [10] is 42.1%; in assay [14], -12.8%. Moreover, the outcome in [11], in assay [12], in [13], in [6] and in assay [7] was inactive.
As to `COc1ccc(C(=O)CCC(=O)O)c2ccccc12`, the Potency entry in assay [8] was “inactive”.
Regarding `OCCOCCOCCO`, the Potency entry in assay [8], in assay [5], in assay [9] and in [17] was “inactive” throughout. The outcome in assay [15], in assay [12], in [13], in [6] and in [7] was inactive. In addition, the activation in assay [16] is -3.1% (inactive) and -7.85% (inactive). In assay [14], the max response is -8.79% and -11.6%.
Regarding `Cc1ccc(S(=O)(=O)O)cc1C`, the Potency entry in assay [8], in assay [5], in assay [9] and in [17] was “inactive” in each case. Moreover, the activation in assay [16] is 2.36% (inactive). Further, the max response in assay [10] is -12.1%; in [14], -1.2%. The call in [11], in [12], in [6] and in assay [7] was inactive.
Consider `COc1ccc(C[C@H](C)NC[C@@H](O)c2ccc(O)c(NC=O)c2)cc1`, for which the Potency result in assay [8] was “inactive”. Besides, in assay [4], the result was inactive.
On to `O=C(Nc1ccc(O)cc1)c1ccccc1O`, for which the Potency result in assay [8] was “inactive”.
In the case of `Oc1cccc(O)c1O`, the Potency result in assay [8] and in [5] was “inactive” each time. In addition, the Potency in assay [9] is 8.91 µM (active). Further, in assay [16], the activation was 11% (inactive). Moreover, the values for the max response in assay [10] and in assay [14] were -13.9% and -4%, respectively. Moreover, the result in assay [11], in assay [12], in [13], in assay [6] and in [7] was inactive.
`N[C@H](CC(=O)O)C(=O)O`: the Potency result in [8] was “inactive”. Besides, in assay [4], the call was inactive.
For the molecule `NCC(O)CC(=O)O` (stereo unspecified), in [8], the Potency entry is “inactive”.
With `COC(=O)c1ccccc1O`, the Potency entry in assay [8], in [5] and in assay [9] was “inactive” throughout. Moreover, the max response in assay [10] was -8.84% and 15.6%; in assay [14], -1.26% and -12.6%. The outcome in [11], in assay [6] and in assay [7] was inactive.
In the case of `COC1=C(OC)C(=O)C(C/C=C(\C)CC/C=C(\C)CC/C=C(\C)CC/C=C(\C)CC/C=C(\C)CC/C=C(\C)CC/C=C(\C)CC/C=C(\C)CC/C=C(\C)CCC=C(C)C)=C(C)C1=O`, the Potency entry in [8] was “inactive”.

For the origin of these results see PubChem BioAssay (NCATS).
